From PubChem BioAssay (NCI)
“And” between values parts separate entries of the source, which are not always exact repeats. Equal entries are not always repeated. Compounds without any hit were thinned out: in the full panel of roughly 83,000, 20% have a hit.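 96-well plates, one dose, 48 hours. Percent growth reported; active if below 10.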 Some compounds were tested as several samples or in several runs, with calls that do not always agree. The source made the active and inactive calls.

What follows are compounds tested on MDA-MB-468 breast (assay: NCI-60 one-dose screen, 48 h (100 = growth as untreated, 0 = no growth, -100 = all killed)). Settings: 10 µM unless noted.

With `COc1ccc(C2=C/C(=C\c3ccc(Cl)cc3)C(=O)N2/N=C/c2ccc(Cl)cc2)cc1` as the compound, how does the growth read?
Its growth is 94.3% (inactive).

With `O=C(CCCCCCN1CC(=O)N2[C@@H](c3ccccc3Br)c3[nH]c4ccccc4c3C[C@H]2C1=O)NO` as the compound, how does the growth read?
Its growth is 36.2% (inactive).

With `CCCCCCCCCCSC(=N)N` (tested in a mixture with another compound) as the compound, how does the growth read?
The growth was -9.42% (active).

For `CC(=O)c1c(C)nc(SCC(=O)Nc2cccc(O)c2)n1-c1ccc(Cl)cc1`, which growth is on record?
Its growth is 79.7% (inactive).

For `COc1cc(C=C2C(=O)N(C)C(=O)N(C)C2=O)cc(CN2CCCCC2)c1O`, which growth is on record?
Its growth is 104% (inactive).

Which growth does the source give for `O=C(O)[C@@H]1[C@H]2C[C@H]3c4[nH]c5ccccc5c4CCN3C[C@@H]2CC[C@@H]1O` here?
Its growth is 104% (inactive).

How did the growth turn out when `NC(=O)c1c(NC(=O)c2ccccc2C(F)(F)F)sc2c1CCC(=O)C2` was run?
Its growth is 14.9% (inactive).

With `Cc1ccc(NC(=O)c2ccc(CN3CCN(C)CC3)cc2)cc1Oc1ccc(-c2[nH]nc3ncnc(N)c23)cc1` as the compound, how does the growth read?
Its growth is 59.3% (inactive).

`C=C1C(=O)O[C@@H]2C[C@@H](C)/C=C\C(=O)[C@](C)(OC(C)=O)C[C@H](OC(=O)/C(C)=C\C)[C@@H]12` was tested. Which growth did it give?
The growth was -59.1% (active).

For `CCN(CC)CCOc1ccccc1-n1c(C)ccc1-c1ccccc1`, which growth is on record?
Its growth is 85.1% (inactive).

How did the growth turn out when `O=C1N(Cc2ccccc2Cl)c2ccccc2C12NN=C(c1cccc(Cl)c1)S2` (configuration not stated) was run?
Its growth is -29.6% (active).

For `COC(=O)c1nc(-c2ccccc2)oc1S(=O)(=O)N1CCC(C(N)=O)CC1`, which growth is on record?
Its growth is -14.6% (active).

For `COc1cc2c(c(OC)c1OC)C(=O)CC(c1cccc(NC(=O)c3ccccc3Br)c1)O2` (configuration not stated), which growth is on record?
The growth was 85.1% (inactive).

For `CC(C)(C)[Si](C)(C)OC1[C@@H](O[Si](C)(C)C(C)(C)C)[C@@H](CNC(=O)NC(=O)CCl)O[C@H]1n1cnc2c(NC(=O)Nc3ccccc3)ncnc21` (some centres not stated), which growth is on record?
Its growth is -64.6% (active).

Which growth does the source give for `COC(=O)[C@]1(C)CCC[C@]2(C)[C@H]3C[C@H]4C(C(C)C)=C[C@]3(CC[C@H]21)[C@@H]1C(=O)N(CCC#N)C(=O)[C@@H]14` here?
Its growth is 86.9% (inactive).

Which growth does the source give for `COc1ccc2c(c1)O/C(=C\c1ccc([N+](=O)[O-])o1)C2=O` here?
The growth was -46.5% (active).

For `O=c1[nH]c(=S)c2c(n1CCCO)CCC2`, which growth is on record?
The growth was 106% (inactive).

With `NC(Cc1ccc(O)cc1)C(=O)N/N=C/c1ccccc1O` (configuration not stated) as the compound, how does the growth read?
The growth was 108% (inactive).

`Cc1ccccc1C(=O)NN` was tested. Which growth did it give?
Its growth is 121% (inactive).

How did the growth turn out when `O=C1C=CC(=CC=C2C=CN(CCCCCCCCCCCO)C=C2)C=C1` was run?
Its growth is -37.4% (active).

Which growth does the source give for `COc1cc(C(=O)/C=C/c2cc(-c3cc(OC)c(OC)c(OC)c3)n[nH]2)cc(OC)c1OC` here?
The growth was -79% (active).

For `COc1cc(-c2ccc(NC(=O)NC3CC3)c(OC)c2)ccc1NC(=O)NC1CC1`, which growth is on record?
Its growth is 88.8% (inactive).

Which growth does the source give for `COc1cc2nc(-c3ccc(C(F)(F)F)cc3)cc(OCCN3CCCCC3)c2cc1OC` here?
Its growth is 93.6% (inactive).

With `COc1cc(/C=C/c2cc(/C=C/c3ccc(O)c(OC)c3)[nH]c(=O)n2)ccc1O` as the compound, how does the growth read?
Its growth is 6.34% (active).

Which growth does the source give for `Cc1nc(Nc2cccnc2)sc1C(=O)/C=C/c1ccc(F)cc1` here?
The growth was 26.7% (inactive).

For `Cc1ccc(C)n1/C=C/n1c(C)ccc1C`, which growth is on record?
The growth was 95.1% (inactive).

`O=C1/C(=C/c2ccccc2)Oc2ccc(O)c(I)c21` was tested. Which growth did it give?
Its growth is 104% (inactive).

With `O=C(/C=C/c1ccc(O)c(O)c1)N1CCN(c2ccc(Cl)cc2)CC1` as the compound, how does the growth read?
The growth was 39.7% (inactive).

Which growth does the source give for `O=C(NN1C(=O)CSC1c1ccc(Cl)cc1)c1cccnc1` (configuration not stated) here?
The growth was 115% (inactive).

How did the growth turn out when `COc1cc(-c2nn(-c3cccc(NC(=O)CN4CCOCC4)c3)cc2-c2cccnc2)ccc1Cl` was run?
The growth was 74.9% (inactive).

`CCCCc1n(Cc2ccc3ccccc3c2)cc[n+]1Cc1ccc2ccccc2c1` was tested. Which growth did it give?
The growth was -55.2% (active).

For `C=C1C(=O)O[C@H]2[C@H]1CC/C(COC(=O)NCc1ccc(Cn3c(=O)sn(-c4ccc(C#N)cc4)c3=O)cc1)=C\CC[C@@]1(C)O[C@@H]21`, which growth is on record?
The growth was 7.72% (active).

`CCN(CC)C(Cl)=Nc1ccc(Cl)cc1` was tested. Which growth did it give?
The growth was 103% (inactive).

For `COc1ccc(-n2c(SCc3cc(OC)c(OC)c(OC)c3)nc3ccc(C)cc3c2=O)c(OC)c1`, which growth is on record?
The growth was 17.1% (inactive).

With `Cc1cccc(C)c1NC(=O)CSC(=S)N1CCN(CCOCCO)CC1` as the compound, how does the growth read?
The growth was 127% (inactive).

How did the growth turn out when `CCCCCCCC1(C)NC(=O)NC1=O` (configuration not stated) was run?
Its growth is 115% (inactive).

Which growth does the source give for `OC1CCC(Oc2cccc3cnc(Nc4ccc5nc[nH]c5c4)nc23)CC1` (configuration not stated) here?
Its growth is -42.4% (active) and 69.7% (inactive).
